Assay outcomes as filed in PubChem BioAssay.
Only a sample is shown.
aSyn UTR act – Activators via SNCA 5'UTR binding, MLPCN; alpha-synuclein 5'UTR reporter, activators screen; activity score, % (tested at 7.5 µM), hits read low; AID 1814, 2009; hit rate 7.1% among 300,000; in the data active means activity score below about -60%
Large screens that a line does not name were inactive.

CCc1ccc(-c2nc(CSCC(=O)N3CCN(c4ccccn4)CC3)c(C)o2)cc1	none
CC(C)c1ccc(-n2c(-c3ccccc3)c[n+]3c2CCc2ccccc2-3)cc1	none
Cc1ccc(NC(=O)c2cncc(Br)c2)c(O)c1	aSyn UTR act -196
CN(Cc1cccs1)C(=O)Cc1csc(-c2ccccc2)n1	aSyn UTR act -116
O=c1[nH]c(N/N=C/c2ccccc2)nc2ccccc12	aSyn UTR act -212
COc1cccc(-c2nnc(-c3ccccc3[N+](=O)[O-])o2)c1	aSyn UTR act -136
CC(C)CC[n+]1ccccc1/C=C/c1ccc(N(C)C)cc1	none
COC(=O)Cc1[nH]n(-c2ccccc2)c(=O)c1C(C)=Nc1ccccc1	aSyn UTR act -71
COc1cccc(-c2nnc(NC(=O)c3cccs3)s2)c1	aSyn UTR act -119
Cc1occc1C(=O)N/N=C/C(Br)=C\c1ccccc1	aSyn UTR act -108.0
CN(C)/C=N/C(=S)Nc1ccc(Br)cc1F	aSyn UTR act -108.4
Cc1cccn2c(=O)c(C=Nc3ccccc3)c(NCc3ccco3)nc12	aSyn UTR act -118
CC(C)NC(=S)N/N=C/c1sc(N2CCCCC2)nc1-c1cccs1	aSyn UTR act -68.5
O=C(Nc1ccc2nc(-c3cccnc3)[nH]c2c1)C1CCCCC1	aSyn UTR act -72
COc1ccc(C2CC(c3ccc(OC)c(OC)c3)=NN2S(C)(=O)=O)cc1 (stereo not drawn)	aSyn UTR act -169
O=C(NC1CCCC1)C(c1ccncc1)N(Cc1ccco1)C(=O)c1ccc(-c2ccccc2)[nH]1 (stereo not drawn)	aSyn UTR act -68
CCC(C)NC(=O)Nc1ccc(Br)cc1 (stereo not drawn)	aSyn UTR act -73
OCc1ccc(O)c2ncccc12	none
CC(C)c1ccccc1-n1c(SCC(=O)c2ccc3c(c2)NC(=O)CO3)nc2ccccc2c1=O	none
CCSc1nnc(NC(=O)c2ccc3c(c2)OCO3)s1	aSyn UTR act -94
COCCN=C1Sc2nc3cc(C)c(C)cc3cc2CN1Cc1cccs1	aSyn UTR act -77.5
CC(O)/C=C/c1ccc2ccccc2n1 (stereo not drawn)	aSyn UTR act -154
O=C(NCCCc1ccccc1)c1ccc(Br)o1	aSyn UTR act -62.2
N=C1/C(=C/c2ccc(OCc3ccccc3F)cc2)C(=O)N=C2SC(CC(=O)N3CCOCC3)=NN12	aSyn UTR act -93
O=C(O)c1cccc(-c2nnn(Cc3ccccc3)n2)c1	aSyn UTR act -84.6
C1CCC(c2nn3c(-c4n[nH]c5c4CCC5)nnc3s2)CC1	none
O=c1cc(-c2ccccc2)[nH]c2ccc(F)cc12	none
Cc1cc(OCc2cc(C(=O)N(C)C(C)c3ccccn3)no2)cc(C)c1Cl (stereo not drawn)	aSyn UTR act -93.0
C=CCC1(CC=C)CCCN1C(=O)c1cc(COc2ccc(C)nc2)on1	aSyn UTR act -78
CC(Cc1ccco1)NC(=O)c1ccc(C(F)(F)F)cc1 (stereo not drawn)	aSyn UTR act -68.8
CN(C)c1ccc(NC(=O)Nc2ccc3snnc3c2)cc1	aSyn UTR act -115
CC(C)Oc1ccccc1/C=N/Nc1ccccc1[N+](=O)[O-]	aSyn UTR act -209
FC(F)(F)c1ccccc1/C=N/N1CCN(Cc2ccccc2)CC1	aSyn UTR act -72.2
OCCn1c(-c2ccc3c(c2)OCO3)csc1=Nc1ccccc1	aSyn UTR act -97.1
O=C(NCC1COc2ccccc2O1)c1cccs1 (stereo not drawn)	aSyn UTR act -64
CCOc1ncccc1C(=O)OCc1ccc(C(=O)OC)cc1	aSyn UTR act -126
N#C/C(=C/c1ccco1)c1nc2ccccc2s1	aSyn UTR act -282
CC1(C)COC(c2coc3ccccc3c2=O)OC1	aSyn UTR act -97
COC(=O)c1cccc(NC(=O)/C=C/c2ccc3c(c2)OCO3)c1	none
Cc1ccc(C(=O)OCC(=O)N2CCc3ccccc32)cc1	aSyn UTR act -70
COc1ccc(NC(=O)Nc2ccc3[nH]ccc3c2)cc1	aSyn UTR act -112
COc1cccc(-c2cc(C(=O)N3CCCc4ccccc43)no2)c1	aSyn UTR act -126
CNc1ncc(C(=O)c2ccc(F)cc2)s1	aSyn UTR act -112
CC(C)Oc1ccc(C(=O)NC2CCCCC2)cc1	aSyn UTR act -91
Cc1nc(NC(=O)c2ccc(OCC(C)C)cc2)sc1Cc1ccc2c(c1)OCO2	aSyn UTR act -85
COc1ccc2cc(C(=O)NCCc3ccccc3)[nH]c2c1	aSyn UTR act -172
Oc1ccc(/C=N/Nc2ccnc3cc(Cl)ccc23)cc1O	aSyn UTR act -78
c1ccc(CCn2cnc3ccccc32)cc1	aSyn UTR act -91
Cc1cc2c([nH]c3ccccc32)c2c1OC(C)(C)C=C2	aSyn UTR act -204
Cc1cc(C(=O)CSc2nnc3ccccn23)c(C)n1-c1ccccc1	none
NC(=O)c1ccccc1NC(=O)/C=C/c1cccc(Cl)c1	aSyn UTR act -133
O=C(CCOc1ccccc1)Nc1ccc(Br)cc1	aSyn UTR act -113
O=C(NCCc1nnc2ccccn12)c1cccs1	aSyn UTR act -67
